From PubChem BioAssay AID1159580 (chemical genetic matrix, 2015)
Where “and” joins values, the source holds several entries; their conditions need not be identical. Equal entries are not always repeated. The whole screen tested about 5,500 compounds, of which about 2,000 (36%) were called active. Not shown: some 18% with an inconclusive outcome. Cut-off read from the data, not from the text of the source: active = normalized growth mostly below about 0.91 (no sharp cut-off); inconclusive = no clear call, values can overlap the other calls; inactive = mostly above about 0.92. The list shows a part of the results.

Assay: chemical genetic growth profiling, strain panel (AID 1159580);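 note: tested at 20 µM; growth read once vehicle control cultures reached saturation at 30 °C; 1 = growth at the plate median or of vehicle wells; lower values mean less growth of the strain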
Settings: S. cerevisiae deletion strains, growth OD

Measured: normalized growth

COc1c2ccoc2cc2oc(C)cc(=O)c12
inactive: locus YAL021C, strain ccr4, stronger effect = lower value 1 | locus YAL026C, strain drs2, stronger effect = lower value 0.999 | locus YAL030W, strain snc1, stronger effect = lower value 0.987 | locus YBL061C, strain skt5, stronger effect = lower value 1 | locus YBR009C, strain hhf1, stronger effect = lower value 0.993 | locus YBR021W, strain FUR4, stronger effect = lower value 0.997 | locus YBR023C, strain chs3, stronger effect = lower value 0.991 | locus YBR171W, strain sec66, stronger effect = lower value 0.987 | locus YBR229C, strain ROT2, stronger effect = lower value 0.948 | locus YBR231C, strain swc5, stronger effect = lower value 0.99 | locus YBR279W, strain paf1, stronger effect = lower value 0.995 | locus YCL011C, strain gbp2, stronger effect = lower value 0.985 | locus YCL016C, strain dcc1, stronger effect = lower value 0.979 | locus YCL029C, strain bik1, stronger effect = lower value 0.98 | locus YCL069W, strain vba3, stronger effect = lower value 1.01 | locus YCR088W, strain abp1, stronger effect = lower value 0.99 | locus YDL005C, strain med2, stronger effect = lower value 1 | locus YDL035C, strain GPR1, stronger effect = lower value 0.972 | locus YDL040C, strain nat1, stronger effect = lower value 1 | locus YDL074C, strain BRE1, stronger effect = lower value 0.981 | locus YDL101C, strain DUN1, stronger effect = lower value 0.96 | locus YDL134C, strain PPH21, stronger effect = lower value 0.964 | locus YDL185W, strain tfp1, stronger effect = lower value 0.971 | locus YDL192W, strain arf1, stronger effect = lower value 0.945 | locus YDR001C, strain nth1, stronger effect = lower value 0.997 | locus YDR069C, strain doa4, stronger effect = lower value 1 | locus YDR101C, strain arx1, stronger effect = lower value 1.02 | locus YDR137W, strain rgp1, stronger effect = lower value 1 | locus YDR159W, strain sac3, stronger effect = lower value 1.02 | locus YDR162C, strain NBP2, stronger effect = lower value 0.905 | locus YDR195W, strain ref2 1.03 | locus YDR297W, strain sur2, stronger effect = lower value 1 | locus YDR318W, strain mcm21, stronger effect = lower value 0.945 | locus YDR334W, strain swr1, stronger effect = lower value 1 | locus YDR335W, strain msn5, stronger effect = lower value 1 | locus YDR388W, stronger effect = lower value 0.996 | locus YDR392W, strain spt3, stronger effect = lower value 0.961 | locus YDR502C, strain sam2, stronger effect = lower value 0.966 | locus YEL003W, strain gim4, stronger effect = lower value 1 | locus YEL037C, strain rad23, stronger effect = lower value 1 | locus YEL061C, strain CIN8 (second series), stronger effect = lower value 0.997 | locus YEL061C, strain CIN8, stronger effect = lower value 0.975 | locus YER015W, strain faa2, stronger effect = lower value 0.997 | locus YER016W, strain bim1, stronger effect = lower value 0.996 | locus YER110C, stronger effect = lower value 0.972 | locus YER111C, strain swi4, stronger effect = lower value 0.985 | locus YER155C, strain BEM2 (second series), stronger effect = lower value 0.999 | locus YER155C, strain BEM2, stronger effect = lower value 1 | locus YER167W, strain BCK2, stronger effect = lower value 0.98 | locus YFR010W, strain ubp6, stronger effect = lower value 0.985 | locus YGL078C, strain dbp3, stronger effect = lower value 0.999 | locus YGL086W, strain mad1, stronger effect = lower value 1.05 | locus YGL167C, strain pmr1, stronger effect = lower value 0.997 | locus YGL173C, strain kem1, stronger effect = lower value 0.984 | locus YGL227W, strain vid30, stronger effect = lower value 0.986 | locus YGL240W, strain doc1, stronger effect = lower value 1.01 | locus YGL248W, strain PDE1, stronger effect = lower value 0.928 | locus YGL253W, strain hxk2, stronger effect = lower value 0.988 | locus YGR078C, strain PAC10, stronger effect = lower value 0.922 | locus YGR135W, strain pre9, stronger effect = lower value 0.914 | locus YGR252W, strain gcn5, stronger effect = lower value 0.912 | locus YHR013C, strain ard1, stronger effect = lower value 0.993 | locus YHR027C, strain rpn1, stronger effect = lower value 0.995 | locus YHR030C, strain SLT2, stronger effect = lower value 0.987 and 1.04 | locus YHR079C, strain IRE1 (second series), stronger effect = lower value 1 | locus YHR079C, strain IRE1, stronger effect = lower value 1.04 | locus YHR094C, strain hxt1, stronger effect = lower value 0.978 | locus YHR129C, strain ARP1, stronger effect = lower value 0.981 | locus YHR142W, strain chs7, stronger effect = lower value 0.971 | locus YHR200W, strain rpn10, stronger effect = lower value 0.953 | locus YIL066C, strain RNR3, stronger effect = lower value 0.971 | locus YIL073C, strain SPO22, stronger effect = lower value 0.936 | locus YIL125W, strain kgd1, stronger effect = lower value 1 | locus YIR030C, strain dcg1, stronger effect = lower value 0.995 | locus YJL092W, strain hpr5, stronger effect = lower value 0.993 | locus YJL095W, strain BCK1 (second series), stronger effect = lower value 0.999 | locus YJL095W, strain BCK1, stronger effect = lower value 0.884 and 1.03 | locus YJL115W, strain asf1, stronger effect = lower value 1.01 | locus YJL129C, strain trk1, stronger effect = lower value 1.01 | locus YJL134W, strain LCB3, stronger effect = lower value 0.985 | locus YJL154C, strain vps35, stronger effect = lower value 1.01 | locus YJL164C, strain tpk1, stronger effect = lower value 0.989 | locus YJL166W, strain qcr8, stronger effect = lower value 0.984 | locus YJL168C, strain set2, stronger effect = lower value 1 | locus YJL187C, strain SWE1 (second series), stronger effect = lower value 0.947 | locus YJR043C, strain POL32, stronger effect = lower value 0.97 | locus YJR066W, strain TOR1, stronger effect = lower value 0.993 | locus YJR075W, strain HOC1, stronger effect = lower value 0.955
